This is part of a sample that, as a whole, favours compounds with a hit. Of some 83,000 tested, about 20% had one in any assay.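 Compound tested at a single concentration for 48 hours in 96-well plates; a percent growth value below 10 was scored as active.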 Calls of active or inactive are those of the source.
tested on: MDA-MB-468 breast; test: NCI-60 one-dose screen, 48 h (100 = growth as untreated, 0 = no growth, -100 = all killed); conditions: 10 µM unless noted

Row | SMILES | growth
1 | COc1ccc(C2=NN(c3nc(-c4ccc(OC)cc4)c(C#N)c(=O)n3C)C(=O)CC2)cc1 | 96.2% (inactive)
2 | CN1CCN(c2ccc(NC(=O)c3cncnc3Nc3ccc4c(ccn4Cc4cccc(F)c4)c3)cc2)CC1 | 44.9% (inactive)
3 | CCN(CC)CCCC(Cc1ccccc1)Nc1c2ccc(Cl)cc2nc2ccc(OC)cc12 (centres undefined) | -72.3% (active)
4 | O=C(O)c1ccc(-n2cc(CNc3cc(F)c(F)c(F)c3)c(-c3cccc(F)c3)n2)cc1 | 95.4% (inactive)
5 | CCCc1cc(=O)oc2c3c(c4c(c12)OC(C)(C)CC4)OC(C)[C@H](C)[C@@H]3O (some centres undefined) | 108% (inactive)
6 | COCCOC(=O)NC(=O)Nc1ccc(C(=O)c2ccc(Cl)cc2)cc1 | -8.24% (active)
7 | [O-][n+]1c(Cl)cc(Cl)c2ccccc21 | 123% (inactive)
8 | O=c1oc2c(cc1-c1ccccc1)c(=O)[nH]c1ccccc12 | 105% (inactive)
9 | Cc1c2ccccc2nc2cc3c(cc12)[C@H]1CC[C@]2(C)C(=O)CC[C@H]2[C@@H]1CC3 | 91.3% (inactive)
10 | CCOC(=O)c1c(NC(=O)c2cccc(C(F)(F)F)c2)sc2c3c(ccc12)OCN(C)C3 | -67.2% (active)
11 | O=C(/C(=C\c1ccc([N+](=O)[O-])cc1)S(=O)Cc1ccc(F)cc1)c1ccc(F)cc1 (centres undefined) | 16.3% (inactive)
12 | COC(=O)[C@H](CSC)N(C)C(=O)[C@@H]1CSSC[C@@H](NC(=O)c2nc3ccccc3cc2O)C(=O)NCC(=O)N1C | 61.3% (inactive)
13 | COc1ccc(NC(N)=NCCCOc2ccc(F)cc2)cc1 | 66.2% (inactive)
14 | COc1ccc2c(c1)c(-c1nc(-c3c[nH]c4ncccc34)cs1)cn2CCO | 1.57% (active)

Reference: PubChem BioAssay (NCI)
